SENP8 block-1 = SENP8 (human) protease inhibition; Q96LD8; recombinant SENP8, Nedd8 substrate fluorescence; inhibition, % at 20 µM; actives 0.64% (n = 360,000); AID 602440; in the data active = inhibition mostly above about 40%, no sharp cut-off; inactive = mostly below about 27%
Target sequence (Q96LD8 whole entry, looked up): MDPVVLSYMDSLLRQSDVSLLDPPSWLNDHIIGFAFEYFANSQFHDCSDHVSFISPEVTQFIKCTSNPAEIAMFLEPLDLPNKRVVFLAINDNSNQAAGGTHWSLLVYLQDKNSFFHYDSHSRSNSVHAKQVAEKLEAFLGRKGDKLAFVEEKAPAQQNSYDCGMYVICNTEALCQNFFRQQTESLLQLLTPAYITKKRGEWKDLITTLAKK
AHR activator = activators of human aryl hydrocarbon receptor | AHR-responsive luciferase reporter cells, luminescence | activation, % at 5 µM | actives 2.5% (n = 320,000); in the data active = activation above about 47%;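 note: 0% = vehicle wells and 100% = reference agonist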
SENP7 inh = blocks the human protease SENP7; Q9BQF6; recombinant SENP7, Z-RLRGG-aminoluciferin luminescence, 40 min; inhibition, % at 5 µM; actives 1.5% (n = 330,000); AID 434973;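 active = inhibition above about 50% at the single test dose, limit read from the data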;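 note: plate controls were DMSO with enzyme for no effect and no enzyme buffer wells for full effect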
SENP6 inh = inhibitors of human SENP6 protease. Q9GZR1. Recombinant SENP6 catalytic domain, aminoluciferin luminescence. inhibition, % at 10 µM. actives 1.8% (n = 330,000);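 active = inhibition above about 50% at the single tested dose, limit read from the data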;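 note: plate controls were DMSO wells with enzyme for no effect and DMSO wells lacking enzyme for full effect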
SENP8 block-2 = blocks the human protease SENP8 | Q96LD8 | purified SENP8, Z-RLRGG-aminoluciferin cleavage, luminescence | inhibition, % at 10 µM | actives 1.2% (n = 330,000) | AID 2540; in the data active = inhibition above about 50%
EBI2 antag = blocks human EBI2 receptor beta-arrestin signaling; actives 0.81% (n = 360,000); inhibition, % at 5 µM; AID 651636; EBI2 beta-arrestin recruitment, luminescence, 7a,25-OHC stimulated; P32249; in the data active = inhibition above about 38%;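 note: enzyme fragment complementation signal reports receptor beta-arrestin coupling in cells; 0% = agonist plus DMSO wells and 100% = wells without agonist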
The depositor's hits bear a star. A selection: hits, their analogues and other compounds. The true share with any hit is near 5%.

Screening COCc1cc(C)nc(OCC(=O)N/N=C/c2ccc(OC)c(OC)c2)c1C#N returned SENP8 block-1 -1.6, AHR activator 63.1*, SENP7 inh 4.1, SENP6 inh -5.5, SENP8 block-2 -2.2 and EBI2 antag -0.8.
Screening COc1ccc(-c2cc(C(F)(F)F)n3nc(N)nc3n2)cc1 returned SENP8 block-1 -327.1, AHR activator -7.8, SENP7 inh 8.0, SENP6 inh 0.8, SENP8 block-2 2.9 and EBI2 antag 5.8.
Nc1ccc(C(=O)O)cc1 was read as SENP8 block-1 5.4, AHR activator -2.1, SENP7 inh 1.1, SENP6 inh -3.6, SENP8 block-2 1.8 and EBI2 antag 0.0.
For CCC1=NN2C(=N)/C(=C\c3ccc(OCc4cc(=O)n5nc(CC)sc5n4)c(OC)c3)C(=O)N=C2S1 the results were SENP8 block-1 -57.0 and EBI2 antag -12.6.
COc1ccccc1Nc1nc(NCCC(C)C)nc(N)c1[N+](=O)[O-] was read as SENP8 block-1 30.8, AHR activator 48.9*, SENP7 inh -0.1, SENP6 inh 0.1, SENP8 block-2 0.1 and EBI2 antag 3.6.
Screening COc1ccc(Cn2c(C3CC3)nc3ccc(NC(=O)c4cccnc4)cc3c2=O)cc1 returned SENP8 block-1 -37.3, AHR activator 26.1, SENP7 inh 3.3, SENP6 inh -9.6, SENP8 block-2 0.8 and EBI2 antag 53.1*.
`O=C(c1ccc(-c2cc(Cl)ccc2Cl)o1)N1CCOCC1` gave SENP8 block-1 9.9, AHR activator 2.4, SENP7 inh -10.6, SENP6 inh -62.6, SENP8 block-2 -0.6 and EBI2 antag -4.3.
Screening CC(=O)NN1C(=O)/C(=C/c2ccc(Br)o2)SC1=S returned SENP8 block-1 44.4*, AHR activator 3.6, SENP7 inh -5.9, SENP6 inh -1.3, SENP8 block-2 -5.5 and EBI2 antag -3.3.
Screening Nc1ccc(Nc2nc(-c3ccncc3)cs2)cc1 returned SENP8 block-1 16.6, AHR activator 90.6*, SENP7 inh 6.7, SENP6 inh -13.1, SENP8 block-2 -5.3 and EBI2 antag 6.0.
Screening CCc1ccc(/C=C/C(=O)C2C(=O)c3ccccc3C2=O)cc1 returned SENP8 block-1 50.4*, AHR activator -0.6, SENP7 inh 15.1, SENP6 inh -0.8, SENP8 block-2 -11.3 and EBI2 antag -1.8.
`Cc1cc(/C=C2\SC(=O)N(C)C2=O)c(C)n1-c1ccc(S(N)(=O)=O)cc1` gave SENP8 block-1 -7.9, AHR activator 0.3, SENP7 inh 2.7, SENP6 inh -0.1, SENP8 block-2 -1.6 and EBI2 antag 8.5.
`CSc1nnc2c3cc(F)ccc3n(Cc3ccccc3)c2n1` gave SENP8 block-1 -6.7, AHR activator 1.8, SENP7 inh -0.3, SENP6 inh 0.1, SENP8 block-2 0.3 and EBI2 antag -0.8.
For Cn1c(=N)n(CC(=O)c2cccs2)c2ccccc21 the results were SENP8 block-1 -7.4, AHR activator 49.4*, SENP7 inh -1.3, SENP6 inh -13.8, SENP8 block-2 1.9 and EBI2 antag -3.0.
`CC(=O)N1Cc2cc(C(=O)NCC(F)(F)F)nc(-c3cccc(-c4cc5ccccc5o4)c3)c2[C@@H]1CCO` gave SENP8 block-1 -79.0 and EBI2 antag 19.3.
For CN1C(=O)/C(=C\c2cc(N=Nc3ccccc3)ccc2O)SC1=S the results were SENP8 block-1 48.8*, AHR activator 11.6, SENP7 inh 10.7, SENP6 inh 31.8, SENP8 block-2 31.3 and EBI2 antag 7.2.
Screening N#C/C(=C\c1cn[nH]c1-c1ccc(Cl)cc1)C(=O)NC1CC1 returned SENP8 block-1 11.3, AHR activator 84.8*, SENP7 inh 6.8, SENP6 inh 10.1, SENP8 block-2 4.9 and EBI2 antag 2.9.
For O=C(NCc1ccc(F)cc1)C1CCCN(c2cnccn2)C1 (stereo unspecified) the results were SENP8 block-1 -269.7, AHR activator 52.5*, SENP7 inh -1.0, SENP6 inh -4.3, SENP8 block-2 7.2 and EBI2 antag -1.6.
Cc1ccc(S(=O)(=O)N2CCOCC2)cc1C(=O)N1CCN(S(=O)(=O)c2ccccc2F)CC1 was read as SENP8 block-1 2.7 and EBI2 antag 7.4.
For CCCC(=O)Nc1cc2c(cc1C(=O)c1ccccc1)OCCO2 the results were SENP8 block-1 32.3, AHR activator 9.1, SENP7 inh -1.4, SENP6 inh 1.5, SENP8 block-2 9.1 and EBI2 antag -5.4.
For COc1ccc(C(=O)NCCc2c[nH]c3ccc(OC)cc23)cc1 the results were SENP8 block-1 3.1, AHR activator 1.4, SENP7 inh 2.3, SENP6 inh -26.4, SENP8 block-2 3.1 and EBI2 antag 9.8.
